Results published in PubChem BioAssay (NCI).
This is part of a sample that, as a whole, favours compounds with a hit. Of some 83,000 tested, about 20% had one in any assay.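 Testing used 96-well plates and a 48-hour single-concentration exposure. Example: -40 means 40% of the starting cells died.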 The source made the active and inactive calls. How the source made its calls: active means growth percent below 10; inactive means the rest.

Tested on: OVCAR-8 ovarian
Assay: NCI-60 one-dose screen, 48 h (100 = growth as untreated, 0 = no growth, -100 = all killed)
Details: 10 µM

Compound	growth
CCOC(=O)CNC(=O)CN(Cc1ccccc1)C(=O)[C@@]1(C)CCC[C@]2(C)[C@H]3C[C@H]4C(C(C)C)=C[C@]3(CC[C@H]21)[C@@H]1C(=O)OC(=O)[C@@H]14	55.9% (inactive)
O=C(NCCCCCCCCCC[P+](c1ccccc1)(c1ccccc1)c1ccccc1)c1ccc(-n2nc(-c3ccccc3O)nc2-c2ccccc2O)cc1	-22.2% (active)
COc1ccc2[nH]c(=O)c(CSc3ccc(Nc4nccc(-c5ccc(Cl)cc5)n4)cc3)cc2c1	70.3% (inactive)
CCOC(=O)C1=C(N)N(c2ccccc2)C2=C(C(=O)CC(C)(C)C2)C1c1ccccc1OC (centres undefined)	108% (inactive)
COc1cccc2nc(Nc3cccc(NC(=O)c4ccc(CN5CCCN(C)CC5)c(C(F)(F)F)c4)c3)ccc12	-69.3% (active)
COc1cc(C2CC(c3ccc(C)cc3)=Nc3c(N)nc(N)nc3N2)ccc1Oc1nc(Nc2ccc(F)cc2)nc(N(C)C)n1 (centres undefined)	61.2% (inactive)
CC(=O)Nc1ccc(-c2cn(-c3cccc(C(=O)Nc4ccc(Cl)c(C(F)(F)F)c4)c3)nn2)cn1	-32.7% (active)
Cc1cc(C(F)(F)F)ccc1C(=O)Nc1sc2c(c1C#N)CCC(=O)C2	-9.16% (active)
COc1ccc(OC)c(/C=N/NC(=O)c2ccc3nc(-c4ccc(Cl)cc4)[nH]c3c2)c1	82.8% (inactive)
CC1=N/C(=C\c2ccc(N(C)C)cc2)C(=O)N1CCc1ccc(S(N)(=O)=O)cc1	97.9% (inactive)
Cc1ccc(-c2cc(C(=O)N=Nc3c(O)[nH]c4ccc(Br)cc34)c3ccccc3n2)cc1	56.5% (inactive)
COc1ccccc1C(=O)NNC(=O)CSc1nc2c(c(=O)[nH]1)CCCC2	109% (inactive)
C=C1CCC2C3(C)COC(c4cccc(F)c4)OC3CCC2(C)C1CC(O)C1=CCOC1=O (centres undefined)	15.1% (inactive)
C=C1CCC2C3(C)COC(c4c(F)cccc4F)OC3CCC2(C)C1C/C=C1/C(=O)OCC1O (centres undefined)	-42.5% (active)
Nc1nnc(-c2c[nH]c3ccc(F)cc23)c(-c2c[nH]c3ncccc23)n1	46.7% (inactive)
CC(=O)NS(=O)(=O)c1ccc(NC(=O)CSC2=NC(c3ccccc3)C(C(C)=O)=C(C)N2)cc1 (centres undefined)	115% (inactive)
COC1=C[C@@]23CCC(=O)N2CCc2cc4c(cc2[C@H]3[C@H]1OC(=O)C(C)(C)O)OCO4	109% (inactive)
Nc1nc(-c2ccccc2)cs1	37.7% (inactive)
COC(=O)c1c(C(=O)OC)c2n(c1C)[C@@H]([C@@H](C)[C@H]1CC[C@H]3[C@@H]4CCC5=CC(=O)CC[C@]5(C)[C@H]4CC[C@]13C)SC2	26.7% (inactive)
C/C(=N\NC(N)=S)c1ccc(Nc2nc(SC(C)C)nc(-c3ccccc3)c2C#N)cc1	30.5% (inactive)
COc1ccc(-c2cc(-c3cc(C(=O)c4ccc(Br)cc4)n4ccc(C)cc34)nc(N)c2C#N)cc1	66.3% (inactive)
CC(=O)Nc1ccc(-n2cnc3cc(-c4ccc(NS(C)(=O)=O)cc4)ccc32)cc1	66.9% (inactive)
O=c1cc(-c2ccccc2)oc2cc(OCCCCNCc3ccccc3)cc(O)c12	52.6% (inactive)
C/C(=N\N=C\c1ccc(Cl)c([N+](=O)[O-])c1)c1ccc2c(c1)Nc1ccccc1S2	6.83% (active)
N#Cc1c(-c2ccc(Cl)cc2)cc(-c2ccccc2)nc1OCc1ccccc1	93% (inactive)
COc1cccc(/C=N/NC(=O)c2ccc3nc(-c4ccc(Cl)cc4)[nH]c3c2)c1O	-84.6% (active)
COc1ccc(/C(CSc2nnc(-c3c[nH]c4ccccc34)n2-c2ccccc2)=N/O)cc1	29.7% (inactive)

Tested on: OVCAR-5 ovarian
Assay: as above
Details: 10 µM

Compound	growth
O=S(=O)(Nc1ncccn1)c1ccc(-n2c(-c3ccccc3)nc(-c3ccccc3)c2-c2ccccc2)cc1	104% (inactive)
COc1ccc(-c2cc(-c3cc(C(=O)c4ccccc4)n4ccc(C)cc34)nc(N)c2C#N)cc1	90% (inactive)
N#Cc1ccc(NC(=O)CSc2ccc(-c3ccc(Br)cc3)nn2)cc1	88.2% (inactive)
CCCn1c(O)c(N=Nc2nc(-c3cc4ccccc4oc3=O)cs2)c2cc(Br)ccc21	98.3% (inactive)
COc1cc2oc(-c3cccc(C(=O)Nc4ccc(Cl)cc4)c3)cc(=O)c2c(OCCNC(=O)CNC(=O)OC(C)(C)C)c1OC	67.8% (inactive)
CCCCOc1ccc(Nc2nc3ccccc3nc2Nc2ccc(OCCCC)cc2)cc1	128% (inactive)
COc1cc(NC(=O)CSc2nnc(-c3ccc4nc(-c5ccc(Cl)cc5)[nH]c4c3)o2)cc(OC)c1OC	132% (inactive)
O=C(NO)c1ccc(CNC(=O)[C@H]2Cc3c([nH]c4ccccc34)[C@H](c3ccc(Cl)cc3)N2)cc1	-6.43% (active)
N#Cc1c(NC(=O)c2ccc(C(F)(F)F)c(Cl)c2)sc2c1CCC(=O)C2	-8.2% (active)
O=C(Cc1ccc2c(c1)CN(C1CCC(=O)NC1=O)C2=O)NCc1cccc2ccccc12 (centres undefined)	-11% (active)
CCOC(=O)CNC(=O)CN(Cc1ccccc1)C(=O)[C@@]1(C)CCC[C@]2(C)[C@H]3C[C@H]4C(C(C)C)=C[C@]3(CC[C@H]21)[C@@H]1C(=O)OC(=O)[C@@H]14	105% (inactive)
O=C(NCCCCCCCCCC[P+](c1ccccc1)(c1ccccc1)c1ccccc1)c1ccc(-n2nc(-c3ccccc3O)nc2-c2ccccc2O)cc1	-94% (active)
COc1ccc2[nH]c(=O)c(CSc3ccc(Nc4nccc(-c5ccc(Cl)cc5)n4)cc3)cc2c1	96.6% (inactive)
CCOC(=O)C1=C(N)N(c2ccccc2)C2=C(C(=O)CC(C)(C)C2)C1c1ccccc1OC (centres undefined)	103% (inactive)
COc1cccc2nc(Nc3cccc(NC(=O)c4ccc(CN5CCCN(C)CC5)c(C(F)(F)F)c4)c3)ccc12	-100% (active)
COc1cc(C2CC(c3ccc(C)cc3)=Nc3c(N)nc(N)nc3N2)ccc1Oc1nc(Nc2ccc(F)cc2)nc(N(C)C)n1 (centres undefined)	99.6% (inactive)
CC(=O)Nc1ccc(-c2cn(-c3cccc(C(=O)Nc4ccc(Cl)c(C(F)(F)F)c4)c3)nn2)cn1	-17.8% (active)
Cc1cc(C(F)(F)F)ccc1C(=O)Nc1sc2c(c1C#N)CCC(=O)C2	-33.3% (active)
COc1ccc(OC)c(/C=N/NC(=O)c2ccc3nc(-c4ccc(Cl)cc4)[nH]c3c2)c1	104% (inactive)

Compound	growth
CC1=N/C(=C\c2ccc(N(C)C)cc2)C(=O)N1CCc1ccc(S(N)(=O)=O)cc1	116% (inactive)
Cc1ccc(-c2cc(C(=O)N=Nc3c(O)[nH]c4ccc(Br)cc34)c3ccccc3n2)cc1	99.7% (inactive)
COc1ccccc1C(=O)NNC(=O)CSc1nc2c(c(=O)[nH]1)CCCC2	108% (inactive)
C=C1CCC2C3(C)COC(c4cccc(F)c4)OC3CCC2(C)C1CC(O)C1=CCOC1=O (centres undefined)	76.1% (inactive)
C=C1CCC2C3(C)COC(c4c(F)cccc4F)OC3CCC2(C)C1C/C=C1/C(=O)OCC1O (centres undefined)	-10% (active)
Nc1nnc(-c2c[nH]c3ccc(F)cc23)c(-c2c[nH]c3ncccc23)n1	78.8% (inactive)
CC(=O)NS(=O)(=O)c1ccc(NC(=O)CSC2=NC(c3ccccc3)C(C(C)=O)=C(C)N2)cc1 (centres undefined)	104% (inactive)
COC1=C[C@@]23CCC(=O)N2CCc2cc4c(cc2[C@H]3[C@H]1OC(=O)C(C)(C)O)OCO4	101% (inactive)
Nc1nc(-c2ccccc2)cs1	83.5% (inactive)
COC(=O)c1c(C(=O)OC)c2n(c1C)[C@@H]([C@@H](C)[C@H]1CC[C@H]3[C@@H]4CCC5=CC(=O)CC[C@]5(C)[C@H]4CC[C@]13C)SC2	54.2% (inactive)
C/C(=N\NC(N)=S)c1ccc(Nc2nc(SC(C)C)nc(-c3ccccc3)c2C#N)cc1	75.6% (inactive)
COc1ccc(-c2cc(-c3cc(C(=O)c4ccc(Br)cc4)n4ccc(C)cc34)nc(N)c2C#N)cc1	91.8% (inactive)
CC(=O)Nc1ccc(-n2cnc3cc(-c4ccc(NS(C)(=O)=O)cc4)ccc32)cc1	79.3% (inactive)
O=c1cc(-c2ccccc2)oc2cc(OCCCCNCc3ccccc3)cc(O)c12	92.1% (inactive)
C/C(=N\N=C\c1ccc(Cl)c([N+](=O)[O-])c1)c1ccc2c(c1)Nc1ccccc1S2	72.8% (inactive)
N#Cc1c(-c2ccc(Cl)cc2)cc(-c2ccccc2)nc1OCc1ccccc1	92.9% (inactive)
COc1cccc(/C=N/NC(=O)c2ccc3nc(-c4ccc(Cl)cc4)[nH]c3c2)c1O	-63% (active)
COc1ccc(/C(CSc2nnc(-c3c[nH]c4ccccc34)n2-c2ccccc2)=N/O)cc1	55% (inactive)
